# Experimental data: PubChem BioAssay (NCATS)
# Unmarked numbers belong to inactive results. Results filed as inconclusive are left out. The source made the active and inactive calls. Calls come from the whole dose curve; as a rule, active = well fitted curve in the direction sought with a large enough effect; inconclusive = small, poorly fitted or top-dose-only effect, or another doubt; inactive = no such curve, though single readings can be large; an effect the other way counts as inactive or inconclusive.
# Tested on: not listed separately
# Assay: Primary fluorescence-based thiol-reactive (MSTI) qHTS assay for identification of artifact compounds. (AID 1845221); note: nearly all actives have a fitted effect of over 65% in size; note: potency is the fitted concentration of half-maximal effect;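 for activity change, negative = thiol reactive: thiol-reactive compounds lower the probe fluorescence signal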
# Conditions: MSTI thiol-reactivity probe, 1 h; series mostly up to 53.8 µM; activity change, negative = thiol reactive: at the top concentration
# Outline: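 Curve-fitted percent inhibition (4-parameter Hill) derived from fluorescence, Ex 525/Em 598 nm, scaled with Acetyl-MSTI and MSTI; 1 h incubation at room temperature.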
SMILES,Potency,"activity change, negative = thiol reactive"
CC1CCC2(O1)C(C)(C)CC(O[C@@H]1O[C@H](CO[C@@H]3OC[C@](O)(CO)[C@H]3O)[C@@H](O)[C@H](O)[C@H]1O)CC2(C)O (stereo partly specified),13 µM (active),–
C[C@]12CCC(=O)C=C1[C@@H](O)C[C@@H]1[C@@H]2[C@@H](O)C[C@@]2(C)[C@H]1CC[C@]2(O)C(=O)CO,–,1.54%
CC1CC(=O)C2=C(O1)OC1(C)CCC3C(C)(C)C=CC(=O)C3(C)C1C2 (stereo unspecified),7.36 µM (active),–
C/C=C1\[C@H](O[C@@H]2O[C@H](CO)[C@@H](O)[C@H](O)[C@H]2O)OC=C(C(=O)OC)[C@H]1CC(=O)OC,–,-20.5% [at 25.6 µM]
NC(Cc1c[nH]c2ccccc12)C(=O)NC(CCC(=O)O)C(=O)O (stereo unspecified),–,-13.8%
C=C1C(OC(C)=O)C(=O)C2C(C)(C)C(OC(C)=O)CCC2(C)C1CC(OC(C)=O)/C(C)=C/COC(C)=O (stereo unspecified),–,7.71% [at 25.6 µM]
COC(=O)c1cc(CN2CCN(C(=N)N)CC2)cc(C(=O)N2CCN(C(=O)c3ccc(C(=N)N)cc3)CC2)c1,–,20.2%
O=C1NC(=Nc2ccccc2F)S/C1=C\c1ccc(C(=O)O)cc1,–,-5.11%
CC(=O)OC[C@@]12[C@@H](OC(C)=O)C[C@@H](C)[C@](C)([C@@H]3C[C@H]4C=CO[C@H]4O3)[C@H]1CCC[C@]21CO1,–,27.7% [at 25.6 µM]
CNC(=O)c1ccc2cc([C@@]3(O)CCn4cncc43)ccc2c1,–,-10.4%
C=CC1(C)CC2=CCC3C(C)(C(=O)O)CCCC3(C)C2CC1OC(C)=O (stereo unspecified),–,10.8%
O=C(O)c1ccc(CCCc2ccc(OCCc3ccc(F)cc3)cc2)o1,–,126%
Cc1c(-c2ccnn2C)cc(C(=O)NCc2ccc(S(C)(=O)=O)cn2)c(=O)n1-c1cccc(C(F)(F)F)c1,inactive,–
O=C(c1ccc(C#Cc2cccc(F)c2)cn1)N1CC2CC2C1 (stereo unspecified),–,122%
CCOc1nc2cccc(C(=O)OCc3oc(=O)oc3C)c2n1Cc1ccc(-c2ccccc2-c2noc(O)n2)cc1,–,236%
CC(O)C(O)/C=C/C=C/C(=O)O[C@@H]1C=C2COC(=O)[C@]2(O)[C@@]2(C)CCCC(C)(C)C12 (stereo partly specified),–,71.4% [at 25.6 µM]
C=C1C2=CC(O)C(C)C1(C)CC/C(C)=C/CCC1(C)OC1C2=O (stereo unspecified),–,38.4%
C=C(C)[C@@H]1CC[C@](C)(O)[C@@H](OC(=O)c2ccccc2)C1,–,5.96%
CCCOc1ccn2c(C(C)=O)cc(-c3ccccc3S(C)(=O)=O)c2c1,–,3.11%
Nc1ccn([C@@H]2C(F)=C(CO)[C@@H](O)[C@H]2O)c(=O)n1,–,-1.9%
C[C@@H]1O[C@@H](O[C@@H]2[C@@H](O)[C@H](O[C@@H]3[C@@H](O)[C@@H](O)[C@H](O[C@H]4[C@H](OC(=O)[C@]56CCC(C)(C)C[C@H]5C5=CCC7[C@@]8(C)C[C@H](O)[C@H](O[C@@H]9O[C@H](C(=O)O)[C@@H](O)[C@H](O)[C@H]9O)[C@@](C)(CO)C8[C@H](O)C[C@@]7(C)[C@]5(C)CC6)OC[C@H](O)[C@@H]4O)O[C@H]3C)OC[C@H]2O)[C@H](O)[C@H](O)[C@H]1O (stereo partly specified),–,319% [at 11.5 µM]
C[C@@H]1CC[C@H]2C(C)(C)[C@H](O)[C@H](O)C[C@]2(C)[C@@]12Cc1c(O)cc3c(c1O2)CNC3=O,–,75.9%
OC[C@H]1O[C@@H](Oc2cc(O)cc(-c3cc4ccc(O)cc4o3)c2)[C@H](O)[C@@H](O)[C@@H]1O,5.19 µM (active),–
CC1(C)CCC(C)(C)c2cc([C@@H](O)C(=O)Nc3ccc(C(=O)O)cc3F)ccc21,–,135%
c1ccc(C(OC2CCN(CCCc3nn[nH]n3)CC2)c2ccccc2)cc1,–,-1.58%
COc1cc(NC(=O)c2ccccn2)ccc1Cl,–,43.4%
Oc1ccc([C@H]2COc3cc(O)ccc3C2)cc1,–,-20.1%
C=CCc1ccc(O[C@@H]2O[C@H](CO[C@@H]3O[C@H](CO)[C@@H](O)[C@H](O)[C@H]3O)[C@@H](O)[C@H](O)[C@H]2O)c(O)c1,–,34% [at 25.6 µM]

# Tested on: Nanoluciferase (engineered Oplophorus gracilirostris luciferase)
# Assay: Primary Nanoluciferase (NLuc) qHTS assay for identification of artifact compounds. (AID 1845222);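 note: 0% = DMSO and -100% = no enzyme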
# Conditions: NLuc-conditioned medium, Nano-Glo luminescence, 5 min; series mostly up to 54.1 µM; activity, negative = inhibition: at the top concentration
# Outline: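 Compounds are pinned into diluted (1:55) conditioned medium of NLuc-expressing S16 cells and held 15 min at room temperature protected from light. Nano-Glo substrate follows, and luminescence is read 5 min later.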
SMILES,"activity, negative = inhibition",Potency
C[C@]12CCC(=O)C=C1[C@@H](O)C[C@@H]1[C@@H]2[C@@H](O)C[C@@]2(C)[C@H]1CC[C@]2(O)C(=O)CO,3.45%,–
CC1CC(=O)C2=C(O1)OC1(C)CCC3C(C)(C)C=CC(=O)C3(C)C1C2 (stereo unspecified),-0.183%,–
C/C=C1\[C@H](O[C@@H]2O[C@H](CO)[C@@H](O)[C@H](O)[C@H]2O)OC=C(C(=O)OC)[C@H]1CC(=O)OC,2.47% [at 25.7 µM],–
CC(=O)O[C@H]1[C@H](C)[C@@H](O)[C@H]2[C@@H]1C=C(C(=O)O)[C@H]1C[C@@H]3[C@H]([C@H]21)[C@H]1C(=O)O[C@@H]2CC[C@@]3(C)O[C@]1(O)[C@@H]2C,-2.08% [at 25.7 µM],–
NC(Cc1c[nH]c2ccccc12)C(=O)NC(CCC(=O)O)C(=O)O (stereo unspecified),-6.35%,–
C=C1C(OC(C)=O)C(=O)C2C(C)(C)C(OC(C)=O)CCC2(C)C1CC(OC(C)=O)/C(C)=C/COC(C)=O (stereo unspecified),-0.246% [at 25.7 µM],–
CC1(C)CCC[C@@]2(C)[C@H]1[C@H](O)C=C1COC(=O)[C@@]12O,-0.0914%,–
COC(=O)c1cc(CN2CCN(C(=N)N)CC2)cc(C(=O)N2CCN(C(=O)c3ccc(C(=N)N)cc3)CC2)c1,0%,–
O=C1NC(=Nc2ccccc2F)S/C1=C\c1ccc(C(=O)O)cc1,-6.05%,–
CC(=O)OC[C@@]12[C@@H](OC(C)=O)C[C@@H](C)[C@](C)([C@@H]3C[C@H]4C=CO[C@H]4O3)[C@H]1CCC[C@]21CO1,4.69% [at 25.7 µM],–
CNC(=O)c1ccc2cc([C@@]3(O)CCn4cncc43)ccc2c1,4.32%,–
C=CC1(C)CC2=CCC3C(C)(C(=O)O)CCCC3(C)C2CC1OC(C)=O (stereo unspecified),4.73%,–
Cc1c(-c2ccnn2C)cc(C(=O)NCc2ccc(S(C)(=O)=O)cn2)c(=O)n1-c1cccc(C(F)(F)F)c1,–,inactive
O=C(c1ccc(C#Cc2cccc(F)c2)cn1)N1CC2CC2C1 (stereo unspecified),-5.37%,–
CC(O)C(O)/C=C/C=C/C(=O)O[C@@H]1C=C2COC(=O)[C@]2(O)[C@@]2(C)CCCC(C)(C)C12 (stereo partly specified),2.56% [at 25.7 µM],–
C=C1C2=CC(O)C(C)C1(C)CC/C(C)=C/CCC1(C)OC1C2=O (stereo unspecified),4.64%,–
C=C(C)[C@@H]1CC[C@](C)(O)[C@@H](OC(=O)c2ccccc2)C1,-1.52%,–
Nc1ccn([C@@H]2C(F)=C(CO)[C@@H](O)[C@H]2O)c(=O)n1,4.5%,–
C[C@@H]1O[C@@H](O[C@@H]2[C@@H](O)[C@H](O[C@@H]3[C@@H](O)[C@@H](O)[C@H](O[C@H]4[C@H](OC(=O)[C@]56CCC(C)(C)C[C@H]5C5=CCC7[C@@]8(C)C[C@H](O)[C@H](O[C@@H]9O[C@H](C(=O)O)[C@@H](O)[C@H](O)[C@H]9O)[C@@](C)(CO)C8[C@H](O)C[C@@]7(C)[C@]5(C)CC6)OC[C@H](O)[C@@H]4O)O[C@H]3C)OC[C@H]2O)[C@H](O)[C@H](O)[C@H]1O (stereo partly specified),0.798% [at 11.6 µM],–
C[C@@H]1CC[C@H]2C(C)(C)[C@H](O)[C@H](O)C[C@]2(C)[C@@]12Cc1c(O)cc3c(c1O2)CNC3=O,2.13%,–
OC[C@H]1O[C@@H](Oc2cc(O)cc(-c3cc4ccc(O)cc4o3)c2)[C@H](O)[C@@H](O)[C@@H]1O,-7.69% [at 25.7 µM],–
CC1(C)CC2C(C1)C1(C)CCC13OC3(CO)C2O (stereo unspecified),-1.01%,–
c1ccc(C(OC2CCN(CCCc3nn[nH]n3)CC2)c2ccccc2)cc1,-4.61%,–
COc1cc(NC(=O)c2ccccn2)ccc1Cl,1.31%,–
CC1(C)C(O)CCC2(C)C1C(O)C=C1COC(=O)C12O (stereo unspecified),0.666%,–
Oc1ccc([C@H]2COc3cc(O)ccc3C2)cc1,2.24%,–
CC(C)(O)C1CCC2(C)C3C(O)C4C(C13)C42CO (stereo unspecified),2.8%,–
C=CCc1ccc(O[C@@H]2O[C@H](CO[C@@H]3O[C@H](CO)[C@@H](O)[C@H](O)[C@H]3O)[C@@H](O)[C@H](O)[C@H]2O)c(O)c1,-3.24% [at 25.7 µM],–
